# Screening results from PubChem.
# A selection: hits, their analogues and other compounds. The true share with any hit is near 4.1%.
# ALR H2O2 inh – human ALR oxidase inhibition via reduced H2O2; P55789; purified ALR, DTT oxidation, H2O2 HRP-luminol luminescence; inhibition, % (no concentration beside the values); hit rate 3.8% among 290,000; AID 485317;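 active means mean replicate inhibition above about 79%, with every replicate also reaching it, limit read from the data; inconclusive means only one of the two criteria met; inactive means mean below limit and not every replicate reaching it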
# M18AAP inhibitor – blocks P. falciparum M18 aspartyl aminopeptidase | recombinant PfM18AAP, H-Glu-NHMec fluorogenic cleavage | inhibition, % at 7.35 µM | hit rate 1.2% among 290,000;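 active means inhibition above the campaign mean inhibition over all tested compounds plus 3 SD, cut at about 28% in these data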
# PolyA inhibitor – blocks polyadenylation in yeast reporter cells; hit rate 0.02% among 300,000; activity score, % at 12 µM; AID 1875; S. cerevisiae SKY197-pL101 polyadenylation reporter, beta-gal luminescence; efflux-impaired pdr1/pdr3 knockout yeast; score 100 = 6 SD above DMSO;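 active means lowest replicate activity score at least 50, where 100 means six control SD above control mean; inconclusive means lowest score under 50 but half or more replicates reach 50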;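 further: yeast exposed to compound for 9 h at 30 °C; higher score means more reporter readthrough which indicates perturbed polyadenylation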
# CaV13 FRET inh – Disruptors of the CACNA1D IQ motif to Ca2+-dependent inactivation inhibitor domain association, primary screening, Förster resonance energy transfer in intact living …; inhibition, % at 12.3 µM; AID 743397; HEK cells, CFP/YFP FRET ICDI-IQ, plate reader, 10 min; percent FRET-ratio fall versus neutral wells; hit rate 0.098% among 340,000;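 active means mean replicate inhibition of at least 30% and at least 1% of replicates passing that level; inconclusive means only one of the two criteria is met; inactive means neither criterion is met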
# IDE act – activators of human insulin-degrading enzyme in cells | P14735 | HEK cells, FAbeta-B cleavage, fluorescence polarization; 0% vehicle, 100% cell-free pure enzyme wells | activation, % at 5.96 µM | hit rate 0.073% among 340,000;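 active means activation above the mean of all tested compounds plus 3 SD, set per screening campaign, cut at about 17% in these data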
# Target sequence (P14735 whole entry, looked up): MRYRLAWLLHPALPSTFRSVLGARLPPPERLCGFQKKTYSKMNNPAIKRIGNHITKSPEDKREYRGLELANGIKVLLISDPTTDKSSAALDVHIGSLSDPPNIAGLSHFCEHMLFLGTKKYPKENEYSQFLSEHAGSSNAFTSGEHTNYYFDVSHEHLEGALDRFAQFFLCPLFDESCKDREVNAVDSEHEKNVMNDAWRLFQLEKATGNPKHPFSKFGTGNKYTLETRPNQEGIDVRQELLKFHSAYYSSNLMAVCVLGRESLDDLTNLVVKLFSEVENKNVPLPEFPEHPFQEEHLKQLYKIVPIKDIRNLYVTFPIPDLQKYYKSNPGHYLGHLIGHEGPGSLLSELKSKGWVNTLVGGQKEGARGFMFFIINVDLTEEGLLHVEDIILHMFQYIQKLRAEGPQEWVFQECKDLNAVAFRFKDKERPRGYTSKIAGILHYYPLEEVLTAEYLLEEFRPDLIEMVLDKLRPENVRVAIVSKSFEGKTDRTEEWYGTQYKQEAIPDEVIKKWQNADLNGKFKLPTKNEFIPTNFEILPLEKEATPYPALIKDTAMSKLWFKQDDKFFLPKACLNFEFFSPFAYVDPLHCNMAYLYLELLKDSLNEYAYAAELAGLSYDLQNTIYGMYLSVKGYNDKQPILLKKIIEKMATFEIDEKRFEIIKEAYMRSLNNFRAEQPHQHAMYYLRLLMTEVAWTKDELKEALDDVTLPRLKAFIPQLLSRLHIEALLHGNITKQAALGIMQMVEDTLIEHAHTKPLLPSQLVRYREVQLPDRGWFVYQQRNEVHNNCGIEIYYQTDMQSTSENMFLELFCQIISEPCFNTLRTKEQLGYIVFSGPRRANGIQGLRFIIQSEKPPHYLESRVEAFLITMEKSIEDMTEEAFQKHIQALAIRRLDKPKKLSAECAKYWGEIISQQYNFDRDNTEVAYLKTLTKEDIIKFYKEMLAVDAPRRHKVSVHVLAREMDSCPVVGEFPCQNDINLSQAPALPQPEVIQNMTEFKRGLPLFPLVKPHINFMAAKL
# IDE cell inh – inhibits human insulin-degrading enzyme in HEK cells | FAbetaB cleavage, fluorescence polarization | inhibition, % at 5.59 µM | hit rate 0.41% among 320,000;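 active means percent inhibition above the average of all tested compounds plus 3 SD, set per screening campaign, cut at about 16% in these data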;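 further: IDE supplied by intact live HEK cells; FP after avidin binding of uncleaved biotin substrate so inhibition keeps polarization high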
# A number is an active result; . = inactive; ? = inconclusive; / = not tested or not shown.
SMILES,ALR H2O2 inh,M18AAP inhibitor,PolyA inhibitor,CaV13 FRET inh,IDE act,IDE cell inh
COc1ccc(NS(=O)(=O)c2cc([N+](=O)[O-])ccc2N/N=C\c2c(C)[nH]c3ccccc23)cc1,.,.,.,/,.,.
O=C(CN(c1ccccn1)S(=O)(=O)c1ccccc1)N/N=C/c1cccc([N+](=O)[O-])c1,.,.,.,.,.,.
Cc1cc(N/N=C/c2ccc(O)cc2O)nc(N2CCOCC2)n1,97,.,.,.,.,.
Cc1ccnc(N/C=C(/NC(=O)c2ccccc2)C(=O)N/N=C\c2ccc(Cl)cc2)n1,.,.,.,.,.,32
CC(=O)NC(c1cc(Cl)c2ccccc2c1O)C(C)C (stereo unspecified),93.6,/,/,.,.,.
CCOc1ccc(/C=C/C(=O)c2c(O)cc(C)oc2=O)cc1,95,.,.,.,.,.
CC(C)CCn1nnnc1CN1CCN(c2ccccc2)CC1,.,.,.,.,18,.
CC(C)N(c1ccccc1)c1ccc(NC(=S)NCCN(C)C)cc1,99,.,.,.,.,.
O=C(NC1CCCCC1)Oc1cc2oc(=O)sc2cc1Br,.,31,.,.,.,.
CCN1CCN(C(=O)C2CCN(S(=O)(=O)c3cccc4cccnc34)CC2)CC1,98,/,.,.,.,.
NNC(=O)c1csc(-c2ccc(C(F)(F)F)cc2Cl)n1,93,.,.,.,.,.
CCCn1c(N/N=C\C=C\c2ccccc2)nc2c1c(=O)[nH]c(=O)n2C,.,.,.,.,.,16
COc1ccc(S(=O)(=O)N2CCN(Cc3cccc(OC)c3OC)CC2)cc1,.,.,.,.,.,.
COc1ccccc1N1CCN(S(=O)(=O)c2ccc3nc(-c4ccccc4)[nH]c3c2)CC1,.,.,?,.,.,32
O=c1[nH]nc(CNc2ccc(C(F)(F)F)cc2)c2ccccc12,.,.,.,.,.,.
C=CCc1c(Cl)nc(C)nc1NCc1ccccc1,/,.,.,.,.,.
Cc1ccc(C)c(S(=O)(=O)N2CCN(C(=O)/C=C/c3ccco3)CC2)c1,/,/,/,.,.,.
COc1ccc(S(=O)(=O)Nc2c(C)n(C)n(-c3ccccc3)c2=O)c(Cl)c1Cl,.,.,.,.,.,.
COc1ccc(-c2nc(CS(=O)CC(=O)NC3CCCC3)c(C)o2)cc1OC (stereo unspecified),99,.,.,.,.,.
CCn1c(N)c(C(=O)NCCCOC)sc1=S,99,.,.,/,.,.
COc1ccccc1NC(=S)NNC(=O)c1c(Cl)c(C)nn1C,86.4,.,.,.,.,.
Cc1ccc(NC(=O)Cc2ccsc2)cc1S(=O)(=O)N1CCOCC1,.,/,/,.,.,.
CC(O)CNc1cnccn1 (stereo unspecified),.,.,.,.,.,.
O=C(CN1CCCCC1)Nc1ccc(N2CCCCCC2)cc1,99.2,.,.,.,.,.
COc1cc(/C=N/NC(=O)c2ccc(CSc3nncn3C)cc2)cc(OC)c1O,100,.,.,.,.,.
SMILES,ALR H2O2 inh,M18AAP inhibitor,PolyA inhibitor,CaV13 FRET inh,IDE act,IDE cell inh
CCOC(=O)Cc1csc(NC(=O)Cc2ccc([N+](=O)[O-])cc2)n1,98,.,.,.,.,.
Cc1nc(Nc2ccc(O)cc2)c2c3c(sc2n1)CCCC3,98,.,.,.,.,.
CCCCCCc1cc2cc(C(=O)Nc3ccccc3OC)c(=O)oc2cc1O,.,.,.,.,.,.
CSc1nc(-c2ccccc2)cn1-c1ccc(NC(C)=O)cc1,.,.,.,.,.,.
CCOc1ccc(NCc2cccn2-c2nnc(N3CCC(C(=O)NCCCN4C(C)CCCC4C)CC3)s2)cc1 (stereo unspecified),99,.,.,.,.,.
COc1ccc(Nc2nc(OC)nc(N3CCOCC3)n2)cc1,.,.,.,.,.,.
CC(C)c1cccc(-c2csc(C(C)(O)c3ccccc3)n2)c1 (stereo unspecified),/,/,/,.,/,/
O=C1c2cccc3c([N+](=O)[O-])ccc(c23)C(=O)N1O,89.9,.,.,.,.,.
CCN1CCN(C(=O)Nc2ccc(Cc3ccc(NC(=O)N4CCN(CC)CC4)cc3)cc2)CC1,99,.,.,.,.,.
O=C(O)C(Cc1ccccc1)N1C(=O)/C(=C/c2ccccc2)SC1=S (stereo unspecified),.,.,.,.,.,.
NC(=O)c1c(NC(=O)c2ccccc2Cl)sc2c1CCC2,91,.,.,.,.,.
O=C(NC1CCCCC1)N1CCN(c2ccc(Cl)cc2)CC1,99.0,.,.,/,.,.
CCN(CC)c1ccc(C=Nc2ccc(N(C)C)cc2)c(O)c1,98,.,.,.,.,.
CCOC(=O)C1CCN(C(=O)c2ccc3c(Cl)c4c(nc3c2)CCCC4)CC1,95.4,.,.,.,.,.
O=C(CC1SC(=O)N(c2ccccc2)C1=O)Nc1ccccc1 (stereo unspecified),97.6,.,.,.,.,.
CCCCC(=O)Nc1ccc(N2CCCC2)cc1,.,.,.,.,.,.
CCN1CCN(C(=O)C(NS(=O)(=O)c2ccc3nc(C)sc3c2)C(C)C)CC1 (stereo unspecified),92,.,.,.,.,.
COc1ccc(-c2nc(CCl)cs2)cc1OC,99,.,.,.,.,.
Cc1ccc(C(C)C)c(OC(=O)/C=C/c2ccccc2)c1,.,.,.,.,.,.
CCn1c2ccccc2c2cc(/C(C)=N/O)ccc21,98,.,.,.,.,.
Cc1cc(C)c(/C=C(\C#N)S(=O)(=O)c2ccccc2)[nH]1,/,.,.,.,.,.
CN(C)S(=O)(=O)c1cccc(NC(=O)c2ccccc2SCC(=O)N2CCCC2)c1,/,/,/,.,/,/
Cc1cccc(NNC(=S)Nc2c(C)cccc2C)c1,.,30,.,.,.,.
CC1CN(S(=O)(=O)c2ccc(C(=O)Nc3nncs3)cc2)CC(C)O1 (stereo unspecified),.,/,/,.,26,.
c1ccc2c(c1)[nH]c1c(N3CCN(C4CCCCC4)CC3)ncnc12,.,.,.,.,.,.
SMILES,ALR H2O2 inh,M18AAP inhibitor,PolyA inhibitor,CaV13 FRET inh,IDE act,IDE cell inh
COCC(=O)N(Cc1cc2cc(C)ccc2[nH]c1=O)c1ccc(C)c(C)c1,.,.,.,.,.,.
COc1cc(C(=O)/C=C/c2cccnc2)ccc1O,99.6,.,.,.,.,.
O=C(CSc1nccc(=O)[nH]1)N1CCOCC1,.,.,.,.,.,.
Cc1c(C)c(C)c(CO/N=C/c2cccs2)c(C)c1C,.,.,.,.,.,.
Cc1ccc(CSCC(=O)N2CCN(c3ccc(F)cc3)CC2)cc1,.,.,.,.,.,.
CCC(C)Nc1nc2c(c(=O)[nH]c(=O)n2C)n1CCCc1ccccc1 (stereo unspecified),82,.,.,.,.,.
CN(C(=S)NC(=O)c1ccccc1Br)C1CCCCC1,99,.,.,.,.,.
CCOc1ccc(CNc2nc3ccccc3n2CCN2CCOCC2)cc1,97,.,.,.,.,.
CCOC(=O)C(=O)Nc1ccccc1C(=O)OC,.,.,.,.,.,.
